PI4K2A inh: blocks human PI4K2A kinase activity; Q9BTU6; purified PI4K2A, ADP-Glo luminescence, 1 h; active compounds read low; activity change, negative = inhibition, % at 76.9 µM; actives 0.13% (n = 420,000); in the data active = activity change below about -50%; inconclusive = mostly about -30% to -49%;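 also: -100% = wells without enzyme as full effect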
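Compounds are screened against recombinant PI4K2A using PI as substrate and ATP, the latter dispensed at 300 microM. Reactions run one hour at ambient temperature before ADP-Glo detection; full inhibition defined by wells lacking enzyme.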
VDR inh: blocks the human vitamin D receptor; P11473; VDR-SRC2-3 peptide fluorescence polarization, 2 h; Potency, µM, inactives show max response, negative = inhibition, actives largely listed as inhibitors; actives 0.93% (n = 400,000); also: potency is read from the fitted curve at half-maximal effect
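Measured by FP: displacement of SRC2-3 coactivator peptide from VDR by library compounds, following a two-hour ambient incubation.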
PLK1 PBD inh: inhibitors of human PLK1 polo-box domain binding; P53350; Plk1 PBD binding of FITC phosphopeptide, fluorescence polarization; Potency, µM, for the others: max response, negative = inhibition, actives largely listed as inhibitors; actives 2.8% (n = 360,000); AID 720504; also: potency is read from the fitted curve at half-maximal effect; series mostly up to about 57 µM; nearly all actives have a fitted effect of over 65% in size
GCN5L2 inh: inhibitors of human GCN5L2 histone acetyltransferase; Q92830; actives 0.21% (n = 390,000); Potency, µM (titrated, usually from 58.9 µM), for inactives: top-dose activity change, negative = inhibition, actives largely listed as inhibitors; GCN5L2 HAT assay, ThioGlo1 CoA-SH fluorescence; also: potency is read from the fitted curve at half-maximal effect
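Enzyme at 20nM final was mixed with library compounds for 15 min at room temperature. Peptide H3(1-25) at 75uM, acetyl-CoA at 70uM and ThioGlo1 at 50uM were then added. Plates were read immediately and after 20 min (Ex340nm/Em540nm).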
GLS inh: inhibitors of human glutaminase (GLS); actives 0.21% (n = 410,000); O94925; Potency, µM (series often up to 45.5 µM), for the others: top-dose activity change, negative = inhibition, usual class: inhibitors; GLS enzymatic activity, qHTS titration; also: potency is read from the fitted curve at half-maximal effect
Target sequence (O94925 whole entry, looked up): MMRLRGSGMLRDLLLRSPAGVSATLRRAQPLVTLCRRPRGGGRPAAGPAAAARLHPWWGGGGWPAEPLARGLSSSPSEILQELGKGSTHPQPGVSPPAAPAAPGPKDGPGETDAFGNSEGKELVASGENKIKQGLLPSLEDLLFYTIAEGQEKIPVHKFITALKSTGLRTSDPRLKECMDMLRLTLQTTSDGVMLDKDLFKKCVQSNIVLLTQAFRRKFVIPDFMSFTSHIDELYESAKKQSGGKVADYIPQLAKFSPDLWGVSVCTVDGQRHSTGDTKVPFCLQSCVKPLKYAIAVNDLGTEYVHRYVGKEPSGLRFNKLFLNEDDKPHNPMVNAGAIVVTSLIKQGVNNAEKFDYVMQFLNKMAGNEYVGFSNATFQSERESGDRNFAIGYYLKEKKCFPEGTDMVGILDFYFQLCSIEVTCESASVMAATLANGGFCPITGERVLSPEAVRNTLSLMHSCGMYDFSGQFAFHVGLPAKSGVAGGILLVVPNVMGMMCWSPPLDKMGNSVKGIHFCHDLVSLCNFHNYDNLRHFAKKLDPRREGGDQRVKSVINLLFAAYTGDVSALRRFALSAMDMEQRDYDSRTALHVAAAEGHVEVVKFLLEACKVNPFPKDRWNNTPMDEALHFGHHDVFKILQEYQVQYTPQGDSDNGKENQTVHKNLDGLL
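Coupled fluorescence readout: glutamate oxidase/HRP/Amplex Red detect glutamate formed by hKGA from L-glutamine (1 mM solution added). Buffer 45 mM KH2PO4 pH 8.2, 0.02% Tween-20; reads at t0 and 30 min RT.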
Active calls of the source: *; ? = inconclusive; . = no result given. An excerpt weighted towards active compounds, which were near 3.1% of everything screened. Unless noted, calls follow the shape of the dose curve; as a rule, active = well fitted curve in the direction sought with a large enough effect; inconclusive = small, poorly fitted or top-dose-only effect, or another doubt; inactive = no such curve, though single readings can be large; an effect the other way counts as inactive or inconclusive. Unless noted, % is scaled to controls: 0 for no effect and ±100 for the full control effect.

SMILES	PI4K2A inh	VDR inh	PLK1 PBD inh	GCN5L2 inh	GLS inh
CC1CCC2(CC1)CCN(CCCOC(=O)Nc1cccc(C(F)(F)F)c1)C2=O (stereo unspecified)	-0.3	.	.	.	.
CS(=O)(=O)Nc1cccc(-c2nc(N3CCNCC3)c3ccccc3n2)c1	.	-0.8%	.	-17.7%	.
O=C1c2ccccc2S(=O)N1c1cccc(F)c1 (stereo unspecified)	3.4	.	23.8µM*	.	2.9%
COc1cccc(CS(=O)(=O)c2nnnn2-c2ccc(F)cc2Br)c1	.	0.7%	.	.	.
Cc1ccc(-c2cc(C(=O)N3CC(C)OC(C)C3)c3ccccc3n2)o1 (stereo unspecified)	1.2	-10.1%	-5.7%	22.4µM*	5.0%
CNC(=O)c1c(I)c(NC(C)=O)c(I)c(C(=O)O)c1I	4.2	.	.	.	.
O=S1(=O)CC(O)C(N=Nc2c(O)n(Cc3ccccc3)c3ccccc23)C1 (stereo unspecified)	1.2	?	13.4µM*	-4.4%	?
CO/N=C(/C(=O)N[C@H]1C(=O)N2C(C(=O)O)=C(COC(C)=O)CSC12)c1csc(N)n1 (stereo partly specified)	.	?	.	-4.6%	.
Cc1nc2c(C(=O)NCCc3ccc(Cl)cc3)c[nH]n2c(=O)c1Cc1ccccc1F	0.6	-23.2%	.	?	16.7%
Cn1c(NCCCN2CCOCC2)nc2c1c(=O)n(Cc1ccc(Cl)cc1)c(=O)n2C	2.8	11.1%	-18.5%	-6.0%	15.8µM*
Cc1ccc(CNC(=O)c2c[nH]n3c(=O)c(Cc4ccc(F)cc4Cl)c(C)nc23)cc1	3.4	-7.7%	.	35.5µM*	2.2%
CCn1c(N)c(C(=O)NCc2ccco2)sc1=S	-0.4	-28.3%	23.8µM*	?	8.1%
COC(=O)c1nc(N2CCN(S(=O)(=O)c3ccc(C)cc3)CC2)c2ccccc2n1	.	-21.3%	.	.	.
CC(C)OC(=O)C1=CNCC(C)(C)c2c1[nH]c1cc(F)ccc21	-2.1	.	.	.	.
COc1cc(NC(=O)C2CCCN(S(=O)(=O)c3ccc4[nH]c(=O)ccc4c3)C2)cc(OC)c1 (stereo unspecified)	3.2	14.1%	-3.7%	-4.8%	-2.8%
CSc1ccc(/C=C2/C(C)=C(CC(=O)O)c3cc(F)ccc32)cc1	-1.9	44.7µM*	.	?	-3.8%
O=C(NC(=S)Nc1cc(S(=O)(=O)N2CCOCC2)ccc1N1CCOCC1)c1ccco1	10.8	-7.4%	-9.0%	-5.2%	-11.5%
CCOC(=O)C1=CC[C@@H](c2ccccc2)N(S(=O)(=O)c2ccc(C)cc2)[C@H]1C#N	2.9	.	6.7µM*	.	0.0%
Clc1nssc1=Nc1ccccc1	-0.7	44.7µM*	2.38µM*	3.98µM*	?
Cc1c(NC(=O)Oc2ccccc2)sc(=S)n1C	2.7	-4.8%	15µM*	-2.1%	46.5%
Cc1ccc(S(=O)(=O)CCCS(=O)(=O)c2ccc(C)cc2)cc1	3.2	-4.5%	-2.3%	6.6%	-0.8%
CCOC(=O)c1cccc(-c2cc(C(C)=O)c3n(c2=O)CCC3)c1	-3.0	.	.	.	.
COc1ccc2noc3c2c1C(=O)c1ccccc1-3	?	?	0.377µM*	.	-13.3%
CCC(=O)NCc1cc(-c2nn(C)c(=O)c3ccccc23)ccc1C	-6.6	-8.6%	2.3%	-5.6%	5.7%
COc1ccc(NC(=O)CN2CCN(c3ccc(F)cc3)CC2)cc1	1.5	-51.7%	29.9µM*	-10.0%	30.0%
SMILES	PI4K2A inh	VDR inh	PLK1 PBD inh	GCN5L2 inh	GLS inh
CCn1nc(NS(=O)(=O)c2ccc(NC(C)=O)cc2)c2cc3ccccc3nc21	-4.4	?	23.8µM*	-5.5%	-0.5%
C=CC(=O)NC(C)(C)Cc1ccccc1	-6.4	21.7%	-5.4%	17.8µM*	-3.5%
CN(CCCN(Cc1ccc(Cl)cc1)c1ccc(Br)cn1)C(=S)NCCCc1cnc[nH]1	.	-10.9%	.	.	.
COc1ccc(S(=O)(=O)N2c3ccccc3OCC2CC(=O)O)cc1 (stereo unspecified)	-3.5	?	21.2µM*	19.7%	7.5%
CCOc1ccc(NC(=O)c2cnn3c2NC(C)=C(C(=O)Nc2ccc(Cl)cc2)C3c2ccc(OC)c(OC)c2)cc1 (stereo unspecified)	-2.9	3.2%	.	-1.3%	-0.6%
O=C(NCc1cccc(Cl)c1)O[C@H]1CC[C@@]23CCCN2C(=O)CCC[C@H]3C1	0.9	.	.	.	.
Cc1nn(CC(=O)OCC(=O)Nc2ccccc2[N+](=O)[O-])c(C)c1[N+](=O)[O-]	2.4	-10.1%	6.6%	-0.5%	-8.6%
COc1ccc2c(c1)Sc1ccccc1N2	-0.8	5.1%	-18.9%	-9.7%	17.8µM*
